# According to article PMC10668032, “Altered binding affinity of SIX1-Q177R correlates with enhanced WNT5A and WNT pathway effector expression in Wilms tumor”:
# Whole data set: some 33,000 sequences, median “e-score” near -0.05, cut for the highest 2% near 0.38. The sample as a whole holds a higher share of the highest values than the screen did.
# Target: T1, SIX1-Q177R homeodomain (human, UniProt Q15475 108-198, Q177R)
# T1 sequence: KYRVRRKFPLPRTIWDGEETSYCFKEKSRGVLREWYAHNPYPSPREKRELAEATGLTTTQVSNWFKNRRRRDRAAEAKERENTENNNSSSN
# Assay: universal protein binding microarray; Universal all-10-mer PBM (8x60K, AMADID 030236), 300 nM GST-tagged protein, Alexa Fluor 488 anti-GST; buffer, salt, pH and temperature not stated (as in Berger); high values mean tight binding
# Settings: protein: ivt; tags: N-terminal GST; dsDNA, one strand shown
# Method in brief: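 Binding of GST-tagged homeodomains is given as 8-mer E-scores from the Universal PBM Analysis Suite. The proteins were produced by in vitro transcription/translation, quantified by anti-GST western blot against a recombinant GST standard curve, and applied in duplicate at 300 nM final concentration to universal 'all 10-mer' protein binding microarrays (8×60K format).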
row,Sequence,binding signal
1,CACGTGCA,0.218 ± 0.0109 E-score
2,GCTACACC,0.473 ± 0.00658 E-score
3,GAACACGA,0.3393 ± 0.000771 E-score
4,AGCGCGGG,0.2629 ± 0.0007 E-score
5,ACACCCCC,0.4871 ± 0.00117 E-score
6,GTCCACAC,0.211 ± 0.0298 E-score
7,CTTGTGTC,0.168 ± 0.0605 E-score
8,ACATTCGG,0.311 ± 0.0104 E-score
9,GTAAACAC,0.375 ± 0.00722 E-score
10,AACACCCT,0.4609 ± 0.00173 E-score
11,CGAAAACA,0.186 ± 0.0616 E-score
12,ACCAGACA,0.234 ± 0.0203 E-score
13,CACCACGG,0.226 ± 0.00882 E-score
14,AACCCCGC,0.194 ± 0.0341 E-score
15,CGATAACA,0.232 ± 0.018 E-score
16,CGCGTGTC,0.414 ± 0.00637 E-score
17,CCGACACG,0.418 ± 0.0317 E-score
18,GTGTTAAA,0.403 ± 0.0279 E-score
19,GTGTACAC,0.4741 ± 0.00152 E-score
20,CCCACCCG,0.194 ± 0.0228 E-score
21,CCCCCTGA,0.277 ± 0.0278 E-score
22,AACACTGT,0.3445 ± 0.00205 E-score
23,CTCCCGGC,0.152 ± 0.0261 E-score
24,ACACTCCA,0.373 ± 0.0149 E-score
25,CGGGTGGC,0.178 ± 0.0577 E-score

row,Sequence,binding signal
1,GCGCGACA,0.155 ± 0.0207 E-score
2,AAAGAGTG,0.186 ± 0.0198 E-score
3,CAGTGCAC,0.183 ± 0.0019 E-score
4,CCCATACA,0.192 ± 0.0397 E-score
5,ACTGGATC,0.155 ± 0.0197 E-score
6,ACCGCCCC,0.157 ± 0.0585 E-score
7,CACCGGTA,0.345 ± 0.00414 E-score
8,GCACGACC,0.255 ± 0.00765 E-score
9,CAGGTATC,0.328 ± 0.00751 E-score
10,CCCCTGAG,0.16 ± 0.00444 E-score
11,AACCCCCG,0.244 ± 0.0392 E-score
12,AGACGGTG,0.23 ± 0.0191 E-score
13,CTCGGGTC,0.155 ± 0.0227 E-score
14,TCGTTACA,0.278 ± 0.00887 E-score
15,GTGTCATA,0.458 ± 0.00496 E-score
16,GGATCCCC,0.298 ± 0.0202 E-score
17,GAACACCC,0.4707 ± 0.00185 E-score
18,AGAGTAAC,0.163 ± 0.0176 E-score
19,GTCGAAAC,0.182 ± 0.0154 E-score
20,AGGGGTAA,0.224 ± 0.0133 E-score
21,CACGGGTC,0.253 ± 0.0022 E-score
22,CCCGGTAC,0.22 ± 0.0152 E-score
23,GAGATGTA,0.1954 ± 0.000318 E-score
24,GTCCTACA,0.243 ± 0.0623 E-score
25,CGGATCAC,0.174 ± 0.0108 E-score

row,Sequence,binding signal
1,AAACAACA,0.166 ± 0.016 E-score
2,GTTCGGGA,0.15 ± 0.0437 E-score
3,CACACCTC,0.403 ± 0.00914 E-score
4,ACACCCTA,0.4661 ± 0.00184 E-score
5,CACGACCA,0.227 ± 0.0193 E-score
6,CCCCCCGG,0.254 ± 0.0183 E-score
7,CGCGTATC,0.155 ± 0.05 E-score
8,AAACTACA,0.184 ± 0.032 E-score
9,ACACCAAA,0.4659 ± 0.00317 E-score
10,CCGTGTTC,0.384 ± 0.0141 E-score
11,ACCCACGC,0.171 ± 0.00328 E-score
12,GTGTTAAC,0.415 ± 0.0316 E-score
13,GGATACCA,0.327 ± 0.00751 E-score
14,AGCACACT,0.163 ± 0.0222 E-score
15,GTGACACA,0.333 ± 0.0417 E-score
16,TAACACGA,0.399 ± 0.00944 E-score
17,CACTAGCG,0.188 ± 0.0248 E-score
18,GTGTCGTA,0.45 ± 0.0119 E-score
19,ACGCCACG,0.171 ± 0.0126 E-score
20,AACACTTA,0.328 ± 0.0332 E-score
21,GGGGTACC,0.247 ± 0.0225 E-score
22,ACACCTGC,0.4582 ± 0.00372 E-score
23,CACCCGAA,0.276 ± 0.0248 E-score
24,CTGTGTCA,0.256 ± 0.066 E-score
25,GAACACCA,0.4685 ± 0.000778 E-score

row,Sequence,binding signal
1,AAGTCGTG,0.169 ± 0.0361 E-score
2,ATGGAGAC,0.174 ± 0.0638 E-score
3,CACGAGCA,0.242 ± 0.0191 E-score
4,AAAGTGTC,0.36 ± 0.0233 E-score
5,ACCCCTCG,0.3069 ± 0.00276 E-score
6,ACCCTAGA,0.176 ± 0.00214 E-score
7,ACCGAACC,0.197 ± 0.00959 E-score
8,GATCACAC,0.324 ± 0.0116 E-score
9,CGGTGCAC,0.296 ± 0.017 E-score
10,ACCCTAGT,0.269 ± 0.00753 E-score
11,GTCGACAC,0.4143 ± 0.00159 E-score
12,GTTCAGAA,0.18 ± 0.0199 E-score
13,TGTAAGAA,0.294 ± 0.0277 E-score
14,AACACTCG,0.337 ± 0.0357 E-score
15,CACCCAAC,0.301 ± 0.0371 E-score
16,CACCCTGA,0.339 ± 0.0238 E-score
17,ACTGGGAG,0.223 ± 0.0162 E-score
18,AATGACTC,0.245 ± 0.00746 E-score
19,ACTTAGGG,0.181 ± 0.0198 E-score
20,TTACACAA,0.223 ± 0.0118 E-score
21,AGGGAGTC,0.239 ± 0.00436 E-score
22,GGGGTCCA,0.268 ± 0.0349 E-score
23,ACTCCGCT,0.185 ± 0.0321 E-score
24,ACCGGAGT,0.25 ± 0.0191 E-score
25,GACAGGGC,0.162 ± 0.0431 E-score

row,Sequence,binding signal
1,ATAATACA,0.166 ± 0.023 E-score
2,GAGTACTC,0.1739 ± 0.000948 E-score
3,GGGTCGGA,0.227 ± 0.0525 E-score
4,CACGACTC,0.304 ± 0.00378 E-score
5,GGGTTTAA,0.232 ± 0.0257 E-score
6,AACTCCCG,0.181 ± 0.0506 E-score
7,ATCGTGTG,0.229 ± 0.0199 E-score
8,GGTGCCAA,0.187 ± 0.0523 E-score
9,GAGCACCC,0.283 ± 0.0502 E-score
10,ACCCCAAA,0.205 ± 0.0372 E-score
11,CACACTCC,0.291 ± 0.0144 E-score
12,AGTTAAGA,0.155 ± 0.00537 E-score
13,GGGTAACC,0.196 ± 0.00371 E-score
14,CCCCGCGG,0.193 ± 0.0298 E-score
15,ATGCACCC,0.19 ± 0.0233 E-score
16,CTGATCCC,0.232 ± 0.00636 E-score
17,GTGTCCCA,0.442 ± 0.019 E-score
18,TCGATACA,0.198 ± 0.0102 E-score
19,ACACACTC,0.314 ± 0.0291 E-score
20,CGTGTGAA,0.302 ± 0.00315 E-score
21,ATGTAACA,0.2716 ± 0.000905 E-score
22,AATTACAC,0.433 ± 0.0394 E-score
23,CGACGCGA,0.151 ± 0.0242 E-score
24,ACCTCCGA,0.172 ± 0.0111 E-score
25,AGTGTAAT,0.413 ± 0.0369 E-score

row,Sequence,binding signal
1,CGGGACAC,0.42 ± 0.00537 E-score
2,CCGGATAC,0.262 ± 0.00585 E-score
3,CGCATTGC,0.166 ± 0.0234 E-score
4,GTGTGCCA,0.242 ± 0.0264 E-score
5,AGAACACG,0.356 ± 0.0118 E-score
6,ACCCACAG,0.217 ± 0.00978 E-score
7,CCCGAGAC,0.204 ± 0.023 E-score
8,CGTGTTTA,0.346 ± 0.0127 E-score
9,CACTCCAA,0.161 ± 0.0414 E-score
10,ACCTAGAG,0.175 ± 0.0492 E-score
11,ACACCACC,0.4809 ± 0.000976 E-score
12,GACCCGAC,0.193 ± 0.052 E-score
13,GTCTCATA,0.179 ± 0.0328 E-score
14,ACACTCGG,0.408 ± 0.0187 E-score
15,GCGGTACA,0.305 ± 0.00496 E-score
16,CGTGTGAC,0.304 ± 0.0135 E-score
17,AAATACAC,0.403 ± 0.0413 E-score
18,ACCAGAAT,0.161 ± 0.0505 E-score
19,CACGCGCA,0.212 ± 0.0332 E-score
20,CGACACTC,0.437 ± 0.00883 E-score
21,GGCGAGAC,0.168 ± 0.0212 E-score
22,GTGCTGTA,0.164 ± 0.0245 E-score
23,CGCTTACA,0.196 ± 0.0288 E-score
24,CCCCACGA,0.1526 ± 0.000735 E-score
25,CCCTGCAG,0.185 ± 0.0216 E-score

row,Sequence,binding signal
1,GGGGTGTA,0.4856 ± 0.000757 E-score
2,ACACTCTG,0.404 ± 0.00495 E-score
3,CCGGGTAG,0.169 ± 0.0152 E-score
4,CACGGCTG,0.201 ± 0.0155 E-score
5,CACACCAC,0.442 ± 0.00998 E-score
6,ACACTCAG,0.387 ± 0.00387 E-score
7,AAGTTACA,0.171 ± 0.00584 E-score
8,ACCGAAGT,0.167 ± 0.0104 E-score
9,ACCGGGGG,0.238 ± 0.00986 E-score
10,ACAATACA,0.194 ± 0.0158 E-score
11,ACTGAGTG,0.1766 ± 0.000721 E-score
12,CACCTTTC,0.195 ± 0.00584 E-score
13,CGCACCAG,0.17 ± 0.0676 E-score
14,ACTGGTGC,0.297 ± 0.00607 E-score
15,AACACGCA,0.396 ± 0.0109 E-score
16,ACACTTAA,0.316 ± 0.0276 E-score
17,CACCCCGG,0.338 ± 0.0167 E-score
18,GGGGTTAC,0.261 ± 0.0216 E-score
19,ACCCTCTC,0.164 ± 0.0166 E-score
20,CAGGCAGG,0.186 ± 0.0165 E-score
21,CGGGTCAA,0.2 ± 0.04 E-score
22,GGTGCACC,0.353 ± 0.00627 E-score
